# Reference: publication PMC8384837, “Expanding the binding specificity for RNA recognition by a PUF domain”
# What was measured:
# Test in all cases: yeast three-hybrid, YBZ-1, SC-Leu-His + 0.5 mM 3-AT, 4 days
# Details in all cases: tags: N-Gal4 AD-HA kept; label: inside an RPR1-promoter hybrid RNA with tandem MS2 sites; ssRNA
# PUM1 PUF domain R1-RKL = PUM1 PUF domain R1-RKL (Homo sapiens, UniProt Q14671 828-1176, S863R;R864K;Q867L)
# Outline: (§1)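 Sequencing with Illumina followed PCR amplification of the repeat regions from transformants grown four days on SC-Leu (input) or SC-Leu-His + 0.5 mM 3-AT (selection). The transformants were strain YBZ-1 with a LexA–MS2 coat fusion and a HIS3 reporter, carrying Pumilio-1 PUF domain libraries and matching RNA elements. The interaction score is the log change in variant frequency from input to selection, computed in log2 with a pseudocount of 1 for absent variants.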
# PUM1 PUF domain R1-KWS = PUM1 PUF domain R1-KWS (Homo sapiens, UniProt Q14671 828-1176, S863K;R864W;Q867S)
# Outline: as §1
# PUM1 PUF domain R5-LYR = PUM1 PUF domain R5-LYR (Homo sapiens, UniProt Q14671 828-1176, C1007L;R1008Y;Q1011R)
# Outline: as §1
# PUM1 PUF domain R5-DFS = PUM1 PUF domain R5-DFS (Homo sapiens, UniProt Q14671 828-1176, C1007D;R1008F;Q1011S)
# Outline: as §1
# PUM1 PUF domain R3-YRW = PUM1 PUF domain R3-YRW (Homo sapiens, UniProt Q14671 828-1176, C935Y;Q939W)
# Outline: as §1
# PUM1 PUF domain R2-SIP = PUM1 PUF domain R2-SIP (Homo sapiens, UniProt Q14671 828-1176, N899S;Y900I;Q903P)
# Outline: as §1
# PUM1 PUF domain R6-WHR = molecular target: T1, PUM1 PUF domain R6-WHR (Homo sapiens, UniProt Q14671 828-1176, N1043W;Y1044H;Q1047R)
# T1 sequence: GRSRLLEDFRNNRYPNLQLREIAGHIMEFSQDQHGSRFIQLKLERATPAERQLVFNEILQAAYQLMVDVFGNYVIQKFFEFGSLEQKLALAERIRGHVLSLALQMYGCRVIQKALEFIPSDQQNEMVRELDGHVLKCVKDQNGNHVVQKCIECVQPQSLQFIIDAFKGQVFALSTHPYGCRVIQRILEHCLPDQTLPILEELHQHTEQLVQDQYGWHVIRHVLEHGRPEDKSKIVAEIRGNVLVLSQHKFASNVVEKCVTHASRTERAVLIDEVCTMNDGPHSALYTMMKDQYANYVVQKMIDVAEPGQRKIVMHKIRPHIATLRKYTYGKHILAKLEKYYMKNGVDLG
# Outline: as §1
# PUM1 PUF domain R5-SVV = PUM1 PUF domain R5-SVV (Homo sapiens, UniProt Q14671 828-1176, C1007S;R1008V;Q1011V)
# Outline: as §1
# PUM1 PUF domain R3-CRI = PUM1 PUF domain R3-CRI (Homo sapiens, UniProt Q14671 828-1176, Q939I)
# Outline: as §1
# PUM1 PUF domain R3-TRT = PUM1 PUF domain R3-TRT (Homo sapiens, UniProt Q14671 828-1176, C935T;Q939T)
# Outline: as §1
sequence,measurement,setting,value
GGCUAGAACUAGUGGAUCCCCCGGCGCCCGGCGGCUCGAGCCCGGGUAAGUGUAAAUUGUCUGCAUGCCGCCGGGCGCCAUGCCUGCAGGUCGACUCUAGAAAACAUG,binding signal,PUM1 PUF domain R1-RKL,2.52 log2 enrichment (interaction score)
same,binding signal,PUM1 PUF domain R1-KWS,3.62 log2 enrichment (interaction score)
GGCUAGAACUAGUGGAUCCCCCGGCGCCCGGCGGCUCGAGCCCGGGUAAGUGUUAAUAGUCUGCAUGCCGCCGGGCGCCAUGCCUGCAGGUCGACUCUAGAAAACAUG,binding signal,PUM1 PUF domain R5-LYR,3.43 log2 enrichment (interaction score)
same,binding signal,PUM1 PUF domain R5-DFS,5.63 log2 enrichment (interaction score)
GGCUAGAACUAGUGGAUCCCCCGGCGCCCGGCGGCUCGAGCCCGGGUAAGUGUAAGUAGUCUGCAUGCCGCCGGGCGCCAUGCCUGCAGGUCGACUCUAGAAAACAUG,binding signal,PUM1 PUF domain R3-YRW,4.4 log2 enrichment (interaction score)
GGCUAGAACUAGUGGAUCCCCCGGCGCCCGGCGGCUCGAGCCCGGGUAAGUGUAAAUCGUCUGCAUGCCGCCGGGCGCCAUGCCUGCAGGUCGACUCUAGAAAACAUG,binding signal,PUM1 PUF domain R1-KWS,3.87 log2 enrichment (interaction score)
GGCUAGAACUAGUGGAUCCCCCGGCGCCCGGCGGCUCGAGCCCGGGUAAGUGUCAAUAGUCUGCAUGCCGCCGGGCGCCAUGCCUGCAGGUCGACUCUAGAAAACAUG,binding signal,PUM1 PUF domain R5-LYR,3.17 log2 enrichment (interaction score)
GGCUAGAACUAGUGGAUCCCCCGGCGCCCGGCGGCUCGAGCCCGGGUAAGUGUAAAGAGUCUGCAUGCCGCCGGGCGCCAUGCCUGCAGGUCGACUCUAGAAAACAUG,binding signal,PUM1 PUF domain R2-SIP,3.71 log2 enrichment (interaction score)
GGCUAGAACUAGUGGAUCCCCCGGCGCCCGGCGGCUCGAGCCCGGGUAAGUGUAAAUAGUCUGCAUGCCGCCGGGCGCCAUGCCUGCAGGUCGACUCUAGAAAACAUG,binding signal,PUM1 PUF domain R6-WHR,3.96 log2 enrichment (interaction score)
same,binding signal,PUM1 PUF domain R5-LYR,4.43 log2 enrichment (interaction score)
same,binding signal,PUM1 PUF domain R5-SVV,0.43 log2 enrichment (interaction score)
same,binding signal,PUM1 PUF domain R3-CRI,3.93 log2 enrichment (interaction score)
same,binding signal,PUM1 PUF domain R3-TRT,4.01 log2 enrichment (interaction score)
GGCUAGAACUAGUGGAUCCCCCGGCGCCCGGCGGCUCGAGCCCGGGUAAGUGUAAUUAGUCUGCAUGCCGCCGGGCGCCAUGCCUGCAGGUCGACUCUAGAAAACAUG,binding signal,PUM1 PUF domain R3-TRT,1.8 log2 enrichment (interaction score)
GGCUAGAACUAGUGGAUCCCCCGGCGCCCGGCGGCUCGAGCCCGGGUAAGUGUGAAUAGUCUGCAUGCCGCCGGGCGCCAUGCCUGCAGGUCGACUCUAGAAAACAUG,binding signal,PUM1 PUF domain R5-LYR,0.51 log2 enrichment (interaction score)
same,binding signal,PUM1 PUF domain R5-SVV,3.44 log2 enrichment (interaction score)
